Laboratory results as given in PubChem BioAssay AID2253 (Southern Research Specialized Biocontainment Screening …, 2010).
Among all 2,200 compounds or so, about 1,300 (59%) were called active. No rule for the calls is given here. The set was probably picked from earlier hits. The list is a sample of the results. Entries with a potency or affinity are not part of this list.

experiment: THP-1 cell cytotoxicity, dose response, cytotoxicity control for Salmonella PhoP regulon inhibitors, S. typhimurium screen hits (AID 2253); conditions: THP-1 viability, CellTiter-Glo luminescence, 72 h; series mostly up to 50 µM; viability: at the top concentration

SMILES | viability
[O-]/[N+](=C\c1ccncc1)c1ccccc1 | 99.6% (inactive)
BrC(=C\c1ccccc1)/C=N/N1CCN(c2ccccn2)CC1 | 91% (inactive)
COC(=O)c1sc2ccccc2c1-n1cccc1C(=O)C(=O)Nc1ccc(Cl)cc1 | 85.5% (inactive)
CC(=O)c1cccc(NC(=O)NCc2ccco2)c1 | 83.1% (inactive)
O=C1CCCc2c1cc(C(=O)NCc1ccco1)c(=O)n2-c1ccc(Cl)cc1 | 99.9% (inactive)
CCCCN(C)C(=O)c1cn(C)c2ccc(S(=O)(=O)N(C)C)cc2c1=O | 98.4% (inactive)
CO[C@H]1/C=C/O[C@@]2(C)Oc3c(C)c(O)c4c(O)c(c(C=NN5CCN(C)CC5)c(O)c4c3C2=O)NC(=O)/C(C)=C\C=C\[C@H](C)[C@H](O)[C@@H](C)[C@@H](O)[C@@H](C)[C@H](OC(C)=O)[C@@H]1C | 84.4% (inactive)
O=Cc1cccn1Cc1ccccc1[N+](=O)[O-] | 111% (inactive)
COC(=O)C1C(=O)C=C(N2CCOCC2)CC1(C)C (stereo not given) | 90.5% (inactive)
O=c1c2oc3ccccc3c2ncn1Cc1ccc(Cl)cc1 | 104% (inactive)
CSc1nnc(NC(=O)CCc2ccccc2)s1 | 83.4% (inactive)
CN1CCCC(OC(=O)CCCC(=O)OC2CCCN(C)C2)C1 (stereo not given) | 96.3% (inactive)
O=C(Oc1ccc[nH]c1=O)c1cc([N+](=O)[O-])cc([N+](=O)[O-])c1 | 99.9% (inactive)
CC(C)Cc1nc2ccc(N)cc2[nH]1 | 95.7% (inactive)
Cc1ccc2nc(C(F)OC(F)(F)F)[nH]c2c1 (stereo not given) | 83.4% (inactive)
O=C(O)CCC(=O)NCC1OCCc2ccccc21 (stereo not given) | 93.2% (inactive)
CCn1cc(C(=O)O)c(=O)c2cc(OC)ccc21 | 81.6% (inactive)
O=C(CSc1nc2[nH]ncc2c(=O)[nH]1)N1CCCCC1 | 98.4% (inactive)
C#CCOc1ccc(Cl)cc1/C=N/O | 92.4% (inactive)
CC1CCCCN1Cc1cnc(Cl)s1 (stereo not given) | 93.5% (inactive)
CCN(CC)S(=O)(=O)c1cccc(C(=O)NC(Cc2c[nH]c3ccccc23)c2nnc3n2CCC3)c1 (stereo not given) | 88.5% (inactive)
O=C(N/N=C/c1ccco1)c1cccc(S(=O)(=O)Nc2ccccc2Cl)c1 | 87.6% (inactive)
CC(=O)Oc1ccc(C(=O)[C@H]2[C@H]3C(=O)N(c4ccc5ccccc5c4)C(=O)[C@H]3[C@@H]3C=CC=NN32)cc1 | 90.4% (inactive)
O=C(CSc1nnc(-c2ccccc2)n1-c1ccc(Cl)cc1)NC1CCS(=O)(=O)C1 (stereo not given) | 87.2% (inactive)
O=C(CSc1nnc2c(Cl)cc(Cl)cn12)NC1CCS(=O)(=O)C1 (stereo not given) | 102% (inactive)
COc1ccc(-c2ccc3c(N)c(C(=O)c4cccc(OC)c4)sc3n2)cc1 | 101% (inactive)
COc1cccc(-c2nnc(SCC(=O)Nc3ccc(OC)c(OC)c3)n2N)c1 | 114% (inactive)
COc1ccc(NC(=O)CCNS(=O)(=O)c2ccc3c(c2)CCC(=O)N3)cc1 | 102% (inactive)

SMILES | viability
O=c1[nH]c2ccccc2n2c(=S)[nH]nc12 | 108% (inactive)
CCn1ncc(/C=C/C(=O)NCc2cn(C)nc2C)c1C | 89% (inactive)
COc1ccc(C(=O)N2CCN(C(=O)c3ccco3)CC2)cc1OC | 109% (inactive)
COc1ccc(OC)c(S(=O)(=O)N(C)CC(=O)N2CCc3ccccc3C2)c1 | 93.7% (inactive)
Nc1nc(CSc2nc3ccccc3[nH]2)nc(N2CCOCC2)n1 | 83.1% (inactive)
O=C(NC1CCCC1)c1ccc(Cl)s1 | 93.1% (inactive)
Cc1cc(-c2csc(NC(=O)c3ccccc3C(F)(F)F)n2)c(C)n1Cc1ccccc1 | 86.9% (inactive)
O=C(OCc1nnc(-c2ccccc2)o1)c1ccc(S(=O)(=O)NCc2ccco2)cc1 | 88.5% (inactive)
COC(=O)c1cccc(NC(=O)CCCOc2ccccc2)c1 | 97.7% (inactive)
COC(=O)c1ccccc1NC(=O)NCc1ccc2c(c1)OCO2 | 90% (inactive)
O=C(Cn1nc(Cc2cccnc2)c2ccccc2c1=O)NCc1ccc2c(c1)OCO2 | 89.3% (inactive)
CC(C)(C)c1ccc(C2CC2C(=O)N/N=C\c2cc3ccccc3nc2Cl)cc1 (stereo not given) | 95% (inactive)
CCn1c(SCC(=O)N2CCCCC2)nc(O)cc1=O | 95.8% (inactive)
O=C(NCc1cccnc1)c1cc2ccccc2oc1=O | 91.9% (inactive)
CCCc1cc(C(=O)Cc2ccc(C(=O)OCC)o2)c(O)cc1O | 84.2% (inactive)
CCOC(=O)N1CCN(c2nc(C)c3c(n2)CCCC3=O)CC1 | 93% (inactive)
CCCCn1c(-c2ccccc2)nc2c(=O)n(C)c(=O)[nH]c21 | 93.3% (inactive)
CCN(CC)CCNC(=O)c1cn(CC)c2cc(N3CCN(C(=O)c4ccco4)CC3)c(F)cc2c1=O | 99.3% (inactive)
O=C1C2CCCN2c2ccc(S(=O)(=O)N3CCOCC3)cc2N1Cc1ccccc1F (stereo not given) | 87.7% (inactive)
Cc1ccc(Oc2ccc3c(c2)C(=O)N(c2ccc(S(=O)(=O)Nc4nccs4)cc2)C3=O)cc1 | 92.7% (inactive)
CCCS(=O)(=O)N1CCCC(C(=O)N2CCN(c3ccccn3)CC2)C1 (stereo not given) | 95.6% (inactive)
N=c1scc(-c2ccccc2)n1/N=C/c1ccco1 | 89.4% (inactive)
CCCCn1c(O)c(C(CC)=Nc2ccc3c(c2)CCC3)c(=O)[nH]c1=O | 88.6% (inactive)
Cc1cccc(-n2c(N)cc(=O)[nH]c2=S)c1 | 94.4% (inactive)
O=C(O)C1CC=CCC1C(=O)NC12CC3CC(CC(C3)C1)C2 (stereo not given) | 99.5% (inactive)
COC(=O)c1cc(C#N)c(Oc2ccccc2OC)nc1C | 90.4% (inactive)
CN(CCO)Cc1csc2ccc(Br)cc12 | 95.3% (inactive)
